# High-throughput results deposited in PubChem BioAssay by National Center for Advancing Translational Sciences (NCATS).
# Sampled rows, rich in hits. Any-hit rate of the full collection: about 12%.
# Sfp PPTase inh: qHTS Assay for Inhibitors of Bacillus subtilis Sfp phosphopantetheinyl transferase (PPTase) | 4'-phosphopantetheinyl transferase ffp (Bacillus subtilis), Q9F4F7 | Biochemical Sfp PPTase activity, qHTS | Potency, µM, for inactives: largest response in the series, negative = inhibition, usual class: inhibitors | 310,000 tested, 3.5% active | AID 1490, 2009;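 also: the enzyme is Sfp with the accession as filed and its product quenches rhodamine fluorescence; 0% = enzyme reaction without inhibitor and -100% = no enzyme wells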
#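 Compounds were incubated with enzyme (final 15 nM) for 15 min at room temperature before substrate addition started the reaction. Fluorescence at 525 nm excitation, 598 nm emission was recorded immediately and after 30 minutes.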
# G9a block: qHTS Assay for Inhibitors of Histone Lysine Methyltransferase G9a | Histone-lysine N-methyltransferase EHMT2 (Homo sapiens), Q96KQ7 | G9a H3K9 monomethylation, AlphaScreen, 2 h | Potency, µM (doses to about 102 µM), inactives show top-dose activity, negative = inhibition, usual class: inhibitors | 350,000 tested, 8.8% active; also: % is scaled to controls: 0 for no effect and ±100 for the full control effect; nearly all actives have a fitted effect of over 75% in size
# Target sequence (Q96KQ7 913-1193 limits assumed): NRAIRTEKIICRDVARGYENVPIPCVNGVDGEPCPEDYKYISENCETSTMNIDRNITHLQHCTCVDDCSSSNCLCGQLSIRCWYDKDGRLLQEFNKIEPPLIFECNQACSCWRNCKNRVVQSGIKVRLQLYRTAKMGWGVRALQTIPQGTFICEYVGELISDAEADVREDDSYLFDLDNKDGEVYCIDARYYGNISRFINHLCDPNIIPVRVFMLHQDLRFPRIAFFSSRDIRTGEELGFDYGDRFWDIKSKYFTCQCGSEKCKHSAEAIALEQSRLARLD
#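 Quantitative HTS format: methyltransferase activity on a biotin-tagged H3K9 peptide is measured by AlphaScreen, using a rabbit anti-monomethyl-H3K9 antibody with streptavidin donor and anti-IgG acceptor beads. Final levels are 20 nM enzyme, 500 nM peptide, 20 uM SAM; 2 h RT.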
# BAZ2B inh: qHTS Assay for Inhibitors of BAZ2B | 360,000 tested, 4.4% active | Potency, µM (top dose mostly 114 µM), for the others: at the top dose activity change, negative = inhibition, usual class: inhibitors | Bromodomain adjacent to zinc finger domain protein 2B (Homo sapiens), Q9UIF8 | AlphaScreen BAZ2B-H3K14Ac peptide displacement; also: % is scaled to controls: 0 for no effect and ±100 for the full control effect; nearly all actives have a fitted effect of over 60% in size
#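 AlphaScreen luminescence quantifies BAZ2B engagement of H3K14Ac peptide; the protein and biotinylated peptide are both at 50 nM final, buffer PBS pH 7.4 with 0.01% Tween-20, all steps at room temperature.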
# HP1b chromo inh: HTS for Inhibitors of HP1-beta Chromodomain Interactions with Methylated Histone Tails. 390,000 tested, 0.56% active. Potency, µM (highest dose often 114 µM), for the others: top-dose activity change, negative = inhibition, usual class: inhibitors. Chromobox protein homolog 1 (Homo sapiens), P83916. AlphaScreen HP1-beta / biotin-H3K9me3 peptide binding. AID 540317, 2011; also: nearly all actives have a fitted effect of over 70% in size
# Target sequence (P83916 whole entry, looked up): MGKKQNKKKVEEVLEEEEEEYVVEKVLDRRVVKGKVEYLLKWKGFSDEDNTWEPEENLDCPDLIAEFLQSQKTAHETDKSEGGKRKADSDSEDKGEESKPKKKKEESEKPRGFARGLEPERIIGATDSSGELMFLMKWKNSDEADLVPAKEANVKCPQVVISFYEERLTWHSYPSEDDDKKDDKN
#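 Compound inhibition of the preformed complex between 50 nM HP1-beta and 50 nM biotinylated H3K9me3 peptide was read by AlphaScreen. Buffer was PBS pH 7.4 with 0.01% Tween-20. Incubations ran 30 min at room temperature, with 10 ug/mL donor/acceptor beads.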
# L3MBTL1 block: qHTS Assay for the Inhibitors of L3MBTL1; Lethal(3)malignant brain tumor-like protein 1 (Homo sapiens), Q9Y468; AlphaScreen L3MBTL1–H3K9me1 peptide binding; Potency, µM (top dose mostly 57.1 µM), inactives show top-dose activity, negative = inhibition, actives largely listed as inhibitors; 230,000 tested, 0.66% active; also: % is scaled to controls: 0 for no effect and ±100 for the full control effect; nearly all actives have a fitted effect of over 60% in size
#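 Displacement of a biotinylated histone H3(1-15) peptide monomethylated at Lys9 (75 nM) from L3MBTL1 (50 nM) was measured by AlphaScreen after a 30 min room-temperature compound incubation; cefsulodin titration served as intraplate control.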
# JMJD2A Tudor: qHTS Assay for Inhibitors of JMJD2A-Tudor Domain; Lysine-specific demethylase 4A (Homo sapiens), O75164; AlphaScreen JMJD2A-Tudor / H3K4me3 peptide binding; Potency, µM (doses to about 114 µM), without a hit: at the top dose activity change, negative = inhibition, most hits filed as inhibitors; 390,000 tested, 4.4% active; also: % is scaled to controls: 0 for no effect and ±100 for the full control effect; nearly all actives have a fitted effect of over 50% in size
# * = called active by the depositor; u = inconclusive; x = no result given; ! = not active in a repeat; [ ] = another dose, or the depositor's remark. Calls follow the shape of the dose curve; as a rule, active = well fitted curve in the direction sought with a large enough effect; inconclusive = small, poorly fitted or top-dose-only effect, or another doubt; inactive = no such curve, though single readings can be large; an effect the other way counts as inactive or inconclusive. Potency is read from the fitted curve at half-maximal effect.
SMILES,Sfp PPTase inh,G9a block,BAZ2B inh,HP1b chromo inh,L3MBTL1 block,JMJD2A Tudor
CCOC(=O)C1CCCN(Cc2ccc(-c3ccccc3)cc2)C1 (stereo not drawn),u,x,u,-27%,32%,28µM*
Cc1cccc(N2C(=O)NC(=O)/C(=C\C=C\c3ccco3)C2=O)c1,45µM*,4µM*,u,-20%,u,u
C/C1=C/C(=O)O[C@@H]2C[C@@H](CC[C@H](C)/C=C\CC1)O[C@@](O)(C1CSC(=O)N1)C2 (stereo partly drawn),18%,x,x,x,x,x
CC[C@@H]1[C@@H]2C[C@H]3[C@H]4N(C)c5ccccc5[C@@]45C[C@@H]([C@@H]2[C@@H]5O)N3[C@H]1O,14%,-1%[21.5 µM],x,x,x,x
C=CCn1c(O)c(C(CC)=Nc2ccccc2NC(=O)CC)c(=O)[nH]c1=O,4%,u,u,34%,1%,-11%
CCOP(=O)(OCC)c1cccc(P(=O)(c2ccccc2)c2ccccc2)c1O,-2%,7%,-1%,63%,x,-9%
COc1cc(O)c(C(=O)O)c(-c2cc(O)c(O)cc2C)c1,2%,0.35µM*,56µM*,u,x,13µM*
CCOP(=S)(OCC)SCSP(=S)(OCC)OCC,x,x,x,90%,x,82%
CN1CCc2cc3c(c4c2C1Cc1ccccc1-4)OCO3 (stereo not drawn),-27%,5%[0.501 µM],u,10%,-25%[2.29 µM],u
NCCCNCCCCNCCCNC(=O)Cc1ccc(O)cc1,18%,7%[12.7 µM],x,x,x,x
CCOC(=O)c1c(P(=O)(N2CCOCC2)N2CCOCC2)noc1N,-2%,-26%,9%,70%,-8%,-2%[11.4 µM]
C[N+]1(C)C2CC[C@H]1CC(OC(=O)C(CO)c1ccccc1)C2 (stereo partly drawn),x,1%[59 µM],-4%,40%,6%,-4%
Fc1cccc(CNCCc2c[nH]c3ccccc23)c1,2%,x,u,26%,-7%,-15%
CCNC(=S)NCCC1=c2ccccc2=N/C1=C\c1c(O)n(C)c(=O)n(C)c1=O,16µM*,10µM*,u,u,3%,-34%
CN(C)c1ccc(C=C2C(=O)NC(=O)NC2=O)cc1[N+](=O)[O-],25µM*,u,x,11%,-10%,-14%[11.4 µM]
Cc1cccc(-n2c(=S)[nH]c3ccccc3c2=O)n1,50µM*,u,1%,16%,12%,-8%
CCOC(=O)c1ccc(N=C(CC)c2c(O)n(C)c(=O)n(C)c2=O)cc1,9%,u,-38%,1%,x,u
O=C(Oc1ccccc1)N1CCC2(CC1)CN(Cc1ccncc1)C2,5%,37%[12.7 µM],x,x,x,x
O=c1[nH]c(=S)n(C2CC2)c(O)c1C=NCc1cccnc1,-12%,u,-4%,29%,-5%,28µM*
NC1CCc2cc(O)c(O)cc2C1 (stereo not drawn),40µM*,1.5µM*,-4%,u,0%,11µM*
C[N+]1(C)CCC(OC(=O)C(c2ccccc2)c2ccccc2)CC1,10%,6.7µM*!,x,17%,x,u
N#Cc1ccc(C(=O)N2CCN(c3nc4ccc(F)cc4s3)CC2)cc1,x,5%[59 µM],0%,40%,x,0%
COc1ccccc1N1CCN(Cc2cc(C)c(C)cc2O)CC1,12%,10%[59 µM],-8%,-5%,x,-21%
C[C@@H](N)[C@@H](O)c1ccc(O)c(O)c1,56µM*,2µM*,x,x,x,x
Brc1ccccc1CNCCc1ccc2c(c1)OCO2,-22%,x,u,u,-1%,3.2µM*
SMILES,Sfp PPTase inh,G9a block,BAZ2B inh,HP1b chromo inh,L3MBTL1 block,JMJD2A Tudor
c1cncc(C2CCCCN2Cc2ccc3c(c2)OCO3)c1 (stereo not drawn),-1%,79µM*,u,1%,-2%,-33%
O=c1[nH]c(=S)[nH]c(O)c1N=Nc1ccc2c(c1)OCCO2,u,u,-27%,24%,-23%,-9%
COc1cc([C@@H]2c3cc4c(cc3[C@@H](O)C3COC(=O)C32)OCO4)cc(OC)c1O (stereo partly drawn),x,x,x,29%,x,-12%
CN(C)C(=O)Oc1cccc([N+](C)(C)C)c1,7%,-8%[59 µM],-17%,51%,-5%,5%
Cc1cc(=O)n(-c2ccccc2)n1C,12%,17%[21.5 µM],x,24%,-2%,-14%
CC(=O)O[C@H]1C[C@@H](O[C@@H]2[C@H](C)O[C@H](O[C@@H]3[C@H](C)O[C@H](O[C@@H]4CC[C@@]5(C)[C@@H](CC[C@]6(C)[C@]5(C)C[C@H](O)[C@]5(C)[C@@H](C7=CC(=O)OC7)CC[C@@]56O)C4)C[C@@H]3O)C[C@@H]2O)O[C@@H](C)[C@H]1O[C@H]1O[C@@H](CO)[C@@H](O)[C@@H](O)[C@@H]1O,19%,18%[21.5 µM],x,x,x,x
O=c1c2ccccc2nc(/C=C/c2ccc(O)c(O)c2)n1-c1ccccc1,-15%,7.9µM*,u,-15%,-3%,-34%
Cc1ccccc1N1C(=O)NC(=O)/C(=C/c2ccc(N3CCOCC3)o2)C1=O,8%,u,-19%,28%,-14%,1%
COc1cc(C)c(CN2CCN(c3ccccc3)CC2)cc1C,u,u,u,-58%,-14%,3.2µM*
CC(C)N1C(=O)CC2(CC[N+](C)(CCOC(=O)C(O)(c3ccccc3)c3ccccc3)CC2)C1=O (stereo not drawn),11%,40µM*,-24%,46%,-3%,-5%
OC(CCNCCc1c[nH]c2ccccc12)C(F)(F)Cl (stereo not drawn),11%,-26%,-16%,6%,2%,-14%
O=c1ccc2cc(O[C@H]3OC(CO)C(O)C(O)C3O)c(O)cc2o1 (stereo partly drawn),-3%,-18%[2.33 µM],x,x,x,x
CC(CN)CC(=O)O (stereo not drawn),12%,2%[59 µM],x,x,x,x
CCOc1cncc(/C=C/CCNC)c1,-10%,x,x,x,x,x
O=C1NC(=O)C(CCc2ccncc2)(CCc2ccncc2)C(=O)N1Cc1ccc(F)cc1,2%,x,-10%,-8%,5%,-17%
Fc1ccc(C(OCCN2CCCC2)c2ccc(Br)cc2)cc1 (stereo not drawn),40µM*,-9%[59 µM],0%,46%,-6%,5%
COc1ccc(N2CCN(CCCNC(=O)c3cnn(-c4ccc(F)cc4)c3-n3cccc3)CC2)cc1,x,13µM*,u,-11%,x,45µM*
CC(N)Cc1c[nH]c2ccc(O)cc12 (stereo not drawn),4%,7.9µM*,x,39%,x,-17%
